# Screening results (PubChem)
# Shown are actives, neighbours in structure and some others; about 10% of the full set was active somewhere.
# HEK293 tox = Cytotoxic Profiling in HEK 293 Cell Line of Diverse Libraries Using Quantitative High-Throughput Screening | HEK 293 viability, ATP luminescence (CellTiter-Glo), 48-72 h | Potency, µM (titrated, usually from 115 µM), without a hit: at the top dose activity change, negative = cytotoxicity, hits mostly inhibitors | hit rate 6.6% among 94,000; further: nearly all actives have a fitted effect of over 60% in size
#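 Cytotoxicity was scored by loss of ATP-coupled luminescence (CellTiter-Glo) in HEK 293 cells. Compound treatment ran 48 or 72 hr at 37 degree Celsius, 5% CO2, 95% humidity.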
# GPT2 inhibitor = Primary qHTS assay for inhibitors of Glutamate pyruvate transaminase 2 (GPT2) | Alanine aminotransferase 2 (Homo sapiens), Q8TD30 | Recombinant GPT2, coupled pyruvate oxidase/HRP Amplex Red fluorescence | Potency, µM (top dose mostly 57.7 µM), inactives show at the highest dose activity change, negative = inhibition, most hits filed as inhibitors | hit rate 0.25% among 100,000 | AID 1671188, 2021; further: nearly all actives have a fitted effect of over 60% in size
#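 Inhibition is scored from Amplex Red fluorescence generated when pyruvate oxidase and HRP act on pyruvate released by GPT2. Reactions contain 10ng/uL enzyme, 250uM a-KG and 2mM L-alanine and run 30 min at room temperature.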
# FLuc inh = Firefly luciferase inhibition profiling of diverse chemical library using quantitative high-throughput screening | Luciferin 4-monooxygenase (Photinus pyralis), P08659 | purified P. pyralis luciferase, luminescence, biochemical | hit rate 2.5% among 76,000 | Potency, µM (series often up to 115 µM), hits mostly inhibitors; further: nearly all actives have a fitted effect of over 65% in size
# Target sequence (P08659 whole entry, looked up): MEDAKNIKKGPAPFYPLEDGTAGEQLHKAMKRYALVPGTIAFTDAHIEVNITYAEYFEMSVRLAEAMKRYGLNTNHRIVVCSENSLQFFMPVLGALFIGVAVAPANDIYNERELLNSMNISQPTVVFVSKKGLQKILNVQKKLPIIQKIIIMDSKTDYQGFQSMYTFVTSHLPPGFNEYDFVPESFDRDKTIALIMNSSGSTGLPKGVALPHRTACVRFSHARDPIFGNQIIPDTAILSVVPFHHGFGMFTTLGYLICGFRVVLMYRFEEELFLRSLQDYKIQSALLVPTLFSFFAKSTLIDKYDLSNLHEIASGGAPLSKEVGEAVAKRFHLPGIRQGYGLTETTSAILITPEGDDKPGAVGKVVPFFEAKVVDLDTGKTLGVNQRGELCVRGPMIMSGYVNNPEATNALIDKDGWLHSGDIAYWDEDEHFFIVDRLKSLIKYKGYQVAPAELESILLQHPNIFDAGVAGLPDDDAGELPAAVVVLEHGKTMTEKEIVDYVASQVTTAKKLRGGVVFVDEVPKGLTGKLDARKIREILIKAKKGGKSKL
#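 Luminescence read by CCD imager after adding enzyme (10nM final) to wells holding compound, titrated in qHTS. Substrates 10uM each D-luciferin and ATP; buffer 50mM Tris acetate pH 7.5, 10mM Mg acetate, Tween-20, BSA.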
# NPR1 antag = Natriuretic polypeptide receptor (hNpr1) antagonism - Primary qHTS | Atrial natriuretic peptide receptor 1 (Homo sapiens), P16066 | HEK293 hNpr1 GloSensor cGMP, ANP-stimulated luminescence | Potency, µM (doses to about 46.3 µM), without a hit: at the highest dose activity change, negative = inhibition, usual class: inhibitors | hit rate 1.6% among 76,000 | AID 1347048, 2019; calls by dose curve; further: nearly all actives have a fitted effect of over 60% in size
#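 Compound pre-incubated 30 min at room temperature on GloSensor-loaded HEK293 cells stably carrying hNpr1 and the pGS-40F cGMP biosensor. Stimulation uses hNppA at 0.1 nM final; luminescence is taken at baseline and 20 min post-agonist.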
# 3T3 cytotox = Cytotoxic Profiling in NIH 3T3 Cell Line of Diverse Libraries Using Quantitative High-Throughput Screening. NIH 3T3 viability, CellTiter-Glo ATP luminescence, 48-72 h. Potency, µM (series often up to 96.7 µM), without a hit: at the highest dose activity change, negative = cytotoxicity, hits mostly inhibitors. hit rate 4.3% among 94,000. AID 1345082, 2018; further: nearly all actives have a fitted effect of over 55% in size
#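 Cytotoxicity is measured as loss of cellular ATP: NIH 3T3 cells (400/well) are exposed to compound for 48 or 72 hr at 37 °C, then CellTiter-Glo luminescence is imaged after 10 min at room temperature.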
# Starred values were filed as active, the others as inactive; i = inactive; ? = inconclusive; nt = not tested or not shown; [ ] = dose if it differs, or a comment. Unless noted, the call rests on the fitted dose curve; in most records, active means well fitted curve in the direction sought with a large enough effect; inconclusive means small, poorly fitted or top-dose-only effect, or another doubt; inactive means no such curve, though single readings can be large; an effect the other way counts as inactive or inconclusive. On the % scale 0 is the no-effect control and ±100 the full control effect; potency means the concentration at half of the fitted maximal effect.
SMILES,HEK293 tox,GPT2 inhibitor,FLuc inh,NPR1 antag,3T3 cytotox
O=C(C1CC=CC1)N1CCC(N2C(=O)C(OCC3CC3)C23CCCCC3)CC1 (stereo not drawn),?,-1%,i,1%,-18%
CN(Cc1cccnc1)C1CN(C(=O)c2cnn(C)c2)C1,0%,-10%,28µM*,-4%,4%
COCCn1c(CN2CCn3nc(C#N)cc3C2)nnc1C1CC(N)C1 (stereo not drawn),2%,-11%,i,3%,-14%
COc1cc(CN2CC[C@H](c3nc4ccccc4o3)C2)cc(OC)c1OC,71µM*,-2%[88.5 µM],i,-23%[70.6 µM],?
COCc1ccc(C(=O)N2CCCC(CCc3cccc(OC)c3)C2)o1 (stereo not drawn),79µM*,i,i,1%,?
O=C1CO[C@H]2CCN(Cc3c[nH]c4ccccc34)CC[C@@H]2N1Cc1ccccc1,?,-9%[88.5 µM],i,-4%[70.6 µM],89µM*
COc1ccccc1-c1ccc(CN2CCC(N[S+](=O)([O-])c3c(C)noc3C)C2)cc1 (stereo not drawn),45µM*,nt,nt,nt,?
COc1cccc(CCC2CCCN(C(=O)c3ccsc3)C2)c1 (stereo not drawn),?,i,i,1%,?
COc1cccc(-c2ccc(CN3CCCC(NC(=O)c4ccc(C)cc4)C3)cc2)c1 (stereo not drawn),22µM*,?,nt,nt,?
Cc1ccc(C(=O)Nc2ccc3c(N4CCOCC4)ncnc3c2)cc1F,?,1%,?,-11%,11µM*
O=C1CC(c2ccccc2)N(C(=O)CNC(=O)c2cc3ccccc3[nH]2)CCCCCN1 (stereo not drawn),-24%,5%,i,-12%,-13%
COc1cc(C)c(-c2nc(CN3CCCC(CN)C3)c(C)o2)cc1C (stereo not drawn),32µM*,-21%,i,-2%,25µM*
COc1ccccc1-c1cccc(CN2CCC(NC(=O)c3ccccc3)CC2)c1,?,-12%,nt,nt,?
CCCc1nc(C(=O)NCc2ccc(-n3ccnc3C)cc2)cs1,20µM*,-9%,i,-27%,?
CCOc1ncccc1Cn1cc(-c2cncnc2)nn1,0%,?,i,0%,-1%
O=C(NCCCc1ccccc1)C1CCN(c2ccnc3ccnn23)CC1,40µM*,i,nt,nt,?
Cc1noc(C)c1CN1C[C@@H]2[C@H](C1)N(CCOc1ccccc1)C(=O)C(C)(C)[S+]2(=O)[O-],-23%,5%,i,-1%,16µM*
COc1cc(NC(=O)Cn2ccn3nc(-c4ccccc4)c(CO)c3c2=O)cc(OC)c1,-16%,1%,i,0%,i
CC(=O)NCCCC(=O)N1C2CCC1CN(c1ccc(C(F)(F)F)cc1)C2,-29%,i,nt,nt,?
CN1CCCN(C(=O)Cc2ccc(OC(F)(F)F)cc2)c2ccccc21,?,0%,i,-1%,40µM*
CN(C)c1ccc(CN2CC(N3CCc4ccccc43)C2)cc1,89µM*,i,i,-6%[70.6 µM],89µM*
CC(=O)N1CCN(C(=O)c2ccc3nnc(-c4ccc(OC(F)(F)F)cc4)n3c2)CC1,1%,0%,nt,nt,-22%
CCCCc1cc(C[C@H]2CNCC[C@H]2CC(=O)NCc2ccccc2)no1,71µM*,0%[88.5 µM],i,?,?
CC1(c2ccccc2)N(Cc2cccnc2)C(=O)OC12CCN(C(=O)c1ccc(F)cc1)CC2 (stereo not drawn),i,i,i,0%,?
O=C(NCc1ccccn1)c1cn2cc(-c3cccc(C(F)(F)F)c3)sc2n1,?,i,nt,nt,-14%
SMILES,HEK293 tox,GPT2 inhibitor,FLuc inh,NPR1 antag,3T3 cytotox
CN(C)S(=O)(=O)N1CCc2nn(CC3CC3)c(=O)n2CC1,i,i,nt,nt,-2%
CC(C)CCN1C(=O)CC[C@]2(C(=O)N3CCC(N4CCCCC4)CC3)CCCC[C@@H]12,?,0%,i,-1%,-6%
CCc1ccc(C(=O)N2CCC3(CC2)OCC(C(=O)NC2CC2)N3C(=O)c2cccc(C)c2)cc1 (stereo not drawn),-10%,i,i,1%,-20%
Cc1cc(C)cc(-c2ccc(CN3CCCC(NC(=O)N(C)C)C3)cc2)c1 (stereo not drawn),32µM*,-11%,nt,nt,?
O=C(Nc1ccc2c(N3CCCCC3)ncnc2c1)c1ccc(F)cc1F,16µM*,-5%,?,3%,22µM*
C[S+](=O)([O-])N1CC2(CCCCN2Cc2ccccn2)Cc2ccccc21 (stereo not drawn),-18%,-3%,nt,nt,-16%
Cc1nc(N2CCN(C(=O)Cc3ccc(Cl)cc3)CC2)cc(C(F)(F)F)n1,-18%,i,i,3%,?
CCCC(=O)Nc1ccc2c(N3CCOCC3)ncnc2c1,-14%,0%,i,4%,?
COc1cc(-c2nc(CN3CCCC(CN)C3)c(C)o2)cc2c1OCO2 (stereo not drawn),40µM*,?,i,-3%,?
COc1cccc(-c2cccc(CN3CCCC3C(=O)NCc3ccc(F)cc3F)c2)c1 (stereo not drawn),?,1%,nt,nt,?
CC(=O)N1CCn2cc(C(=O)Nc3ccc(Cl)cc3Cl)nc2C1,-28%,?,nt,nt,?
O=C1N(Cc2ccc(F)cc2)C[C@H]2CN(Cc3cnc4ccccc4c3)CCN12,?,1%[88.5 µM],i,?,71µM*
C=CCNC(=O)Cc1ccc(N(Cc2ccc(OC)cc2)C(=O)c2ccco2)cc1,?,-18%,i,-3%,-29%
Cn1c2c(c3cc(F)ccc31)CN(C(=O)Nc1ccc(Cl)cc1)CC2,?,?,25µM*,-15%,28µM*
